# Data as given in PubChem BioAssay AID493094 (Broad Institute, 2011).
# The source made the active and inactive calls.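 Rule for the calls: active = falling FRET signal with an AC50 fitted within ten times the highest valid concentration tested for that sample (actives reach about 61 µM in these data); inactive = the rest, including compounds that raise the signal.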
# Assay: compounds lowering YIC probe YFP/CFP ratio – biochemical, dry powder samples, FRET, counter-screen for RanGTP-importin-beta inhibitor project, dose response (AID 493094)
# Details: cell-free YIC FRET probe; series mostly up to 100 µM
row,SMILES,AC50
1,Clc1nc(NCc2ccccc2)c2ccccc2n1,inactive
2,CC1(C)CC(=O)c2c(C(F)(F)F)nn(-c3ccc(C(N)=O)c(OC4CCC(N)CC4)c3)c2C1 (stereo unspecified),inactive
3,Cc1cc(Nc2ccc(C(F)(F)F)cc2)n2ncnc2n1,inactive
4,CC1(C)CC(=O)c2c(C(F)(F)F)nn(-c3ccc(C(N)=O)c(NC4CCC(O)CC4)c3)c2C1 (stereo unspecified),inactive
5,Cc1ccc(S(=O)(=O)c2cc3c(=O)n4cccc(C)c4nc3n(C3CCCCC3)c2=N)cc1,26 µM (active)
6,Cc1cccc(-n2c(C)cc(/C=C3/C(=N)N4N=C(CC(C)C)SC4=NC3=O)c2C)c1,25.4 µM (active)
7,C[C@@H](Nc1nc(N2CCCC2)nc2ccccc12)c1ccccc1,inactive
8,C=CCn1c(N)c(C(=O)OCCC)c2nc3ccccc3nc21,36.9 µM (active)
9,COc1cc(OC)cc(C(=O)NCCNc2nc3cc(C)cc(C)c3cc2C#N)c1,27 µM (active)
10,COCCNC(=O)/C(C#N)=C/c1cn(CC(=O)NCc2ccco2)c2ccccc12,61.3 µM (active)
11,c1ccc2c(N3CCCC3)nc(N3CCCC3)nc2c1,inactive
12,CC(C)SCC(=O)Nc1ncc2c(n1)-c1ccccc1CC2,6.37 µM (active)
13,CCCN(CCC)c1nc(N)c2ccccc2n1,inactive
14,CCNc1nc(N2CCCC2)nc2ccccc12,inactive
15,CCCN(CCC)c1nc(N2CCOCC2)nc2ccccc12,inactive
16,CCCN(CCC)c1nc(N2CCCC2)c2cc(OC)c(OC)cc2n1,inactive
17,COc1ccc(CCNC(=O)c2cc3c(=O)n4cccc(C)c4nc3n(CCCN3CCOCC3)c2=N)cc1,4.28 µM (active)
18,CC1(C)CC(=O)c2c(C(F)(F)F)nn(-c3ccc(C(N)=O)c(NC4CCC(OC(=O)CN)CC4)c3)c2C1 (stereo unspecified),inactive

row,SMILES,AC50
1,C[C@H](Nc1nc(Cl)nc2ccccc12)c1ccccc1,inactive
2,c1ccc2c(N3CCOCC3)nc(N3CCOCC3)nc2c1,inactive
3,CC(Nc1nc(N2CCCC2)nc2ccccc12)c1ccccc1 (stereo unspecified),inactive
4,COc1cc2nc(N3CCCC3)nc(N3CCCC3)c2cc1OC,inactive
5,CC1=C(C(=O)OCC2CCCO2)C(c2ccccc2OC(C)C)C2C(=O)CC(c3ccco3)CC2=N1 (stereo unspecified),13.2 µM (active)
6,CCN(CC)c1nc(N2CCCC2)nc2ccccc12,inactive
7,O=c1[nH]c(N2CCCC2)nc2ccccc12,inactive
8,c1ccc(CNc2nc(N3CCCC3)nc3ccccc23)cc1,inactive
9,CCCN(CCC)c1nc(Cl)nc2ccccc12,inactive
10,C[C@H](Nc1nc(N2CCCC2)nc2ccccc12)c1ccccc1,inactive
11,CC1(C)CCC(c2ccc(Cl)cc2)=C(CN2CCN(c3ccc(C(=O)NS(=O)(=O)c4ccc(N[C@H](CCN5CCOCC5)CSc5ccccc5)c(S(=O)(=O)C(F)(F)F)c4)cc3)CC2)C1,inactive
12,CCCN(CCC)c1nc(N2CCNCC2)c2ccccc2n1,inactive
13,CCCN(CCC)c1nc(N2CCCC2)nc2ccccc12,inactive
14,C[C@@H](Nc1nc(Cl)nc2ccccc12)c1ccccc1,inactive
15,CCCN(CCC)c1nc(N2CCCC2)nc2cc(OC)c(OC)cc12,inactive
16,COc1ccc(-c2cc(C(F)(F)F)n3nc(N)nc3n2)cc1,54.5 µM (active)
17,O=C(O)Cn1cc(/C=C2\SC(=O)N(CC(=O)N3CCCCCC3)C2=O)c2ccccc21,55.3 µM (active)
18,CCCN(CCC)c1nc(NCc2ccccc2)nc2ccccc12,inactive
